High-throughput results (PubChem)
Hits are enriched below; roughly 4.6% of the tested compounds scored in any of these assays.
TRHR enhancer: allosterically enhances the human TRH receptor. TRHR cells, fluo-8 calcium fluorescence, EC20 TRH enhancement. P34981. enhancement, % at 2 µM. 360,000 tested, 0.66% active. AID 493056; in the data active means enhancement above about 30%
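Enhancer read-out: after compound pinning and an initial kinetic agonist-mode read, an EC20 of TRH (10 nM final) was injected and fluo-8 calcium signal (Ex 480/Em 530) followed at 1 s/cycle for 100 cycles in TRHR-expressing cells.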
TRHR agonist: TRH receptor (human) agonism. TRHR cells, calcium flux fluo-8, FDSS agonist mode. 360,000 tested, 0.18% active. P34981. AID 493084. activation, % at 2 µM
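Read-out: compound-evoked intracellular calcium rise in TRHR cells, fluo-8 dye, kinetic FDSS fluorescence at 1 s/cycle following a 10-cycle baseline. Cells cultured overnight before dye loading (30 min–1.5 h, RT).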
D1 antag: human D1 dopamine receptor antagonism; 360,000 tested, 3.2% active; HEK293 TREx D1 cells, calcium flux, dopamine EC80; stronger effect = lower value; AID 504652; activity change, negative = inhibition, % at 10 µM; P21728; in the data active means activity change below about -30%
Target sequence (P21728 whole entry, looked up): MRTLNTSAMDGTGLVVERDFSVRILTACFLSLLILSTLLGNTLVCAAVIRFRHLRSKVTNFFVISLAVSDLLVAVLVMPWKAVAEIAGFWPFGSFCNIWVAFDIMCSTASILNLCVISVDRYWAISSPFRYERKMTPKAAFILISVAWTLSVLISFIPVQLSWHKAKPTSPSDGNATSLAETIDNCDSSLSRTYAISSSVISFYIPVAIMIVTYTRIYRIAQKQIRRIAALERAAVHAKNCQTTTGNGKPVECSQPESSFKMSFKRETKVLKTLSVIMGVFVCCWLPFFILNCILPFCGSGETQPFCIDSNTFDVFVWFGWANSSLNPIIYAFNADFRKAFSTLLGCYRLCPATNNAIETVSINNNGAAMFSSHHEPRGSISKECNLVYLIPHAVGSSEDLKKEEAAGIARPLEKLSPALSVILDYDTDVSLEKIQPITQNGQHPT
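Inducible Hek293 Trex D1 cells (tetracycline, overnight, 30 C). Calcium dye 30–90 min RT. Antagonist mode: EC80 dopamine added after 180 s compound read.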
D1 PAM: potentiators of human D1 dopamine receptor; P21728; HEK293 TREx D1 cells, calcium flux, dopamine EC20 potentiation; potentiation, % at 10 µM; 360,000 tested, 0.036% active; in the data active means potentiation above about 30%
D1 ag: activates the human D1 dopamine receptor; 360,000 tested, 1% active; AID 504660; activation, % at 2 µM; HEK293 T-REx D1 cells, calcium flux, agonist mode
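Tetracycline-induced HEK293 TREx D1 cells, force-coupled to calcium signalling, were dye-loaded with a no-wash calcium kit. Compound was pin-added after a 10 s baseline. Fluorescence was read kinetically at 1 cycle/s for 180 s, with calcium rises flagged as agonism.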
Of the large screens only hits and unclear results are named; the others gave an inactive call. Unless noted, no stated cut-off is given here; in the data, active means activation above about 30%; inactive means the rest.

O=C(COc1ccc(Nc2ccccc2)cc1)OCC(=O)N1CCCCC1	D1 antag -36.5
COc1ccccc1C(CNC(=O)CNC(=O)c1ccccc1Cl)N1CCCC1 (stereo unspecified)	D1 antag -45
CC(=O)Nc1ccc(S(=O)(=O)NCc2cn3c(C)csc3n2)cc1	none
CCCN(CCC)CCCNC(=O)C1CCN(S(=O)(=O)CC)CC1	none
CC(C)C(NC(=O)c1ccc2c(c1)OCO2)C(=O)N/N=C/c1cccs1 (stereo unspecified)	none
Cc1ccc(S(=O)(=O)N2CCN(c3nc(-c4ccc(F)cc4)nc4cc(Cl)ccc34)CC2)cc1	none
COc1ccc(NC(=O)/C(C#N)=C\c2cc(C)n(-c3ccc(Oc4ccc([N+](=O)[O-])cn4)cc3)c2C)cc1	none
COc1ccccc1N1CCN(CCCn2c(=S)[nH]c3ccccc3c2=O)CC1	D1 antag -88
CCN(CC)CCCNC(=O)c1ccc2c(c1)N(Cc1c(F)cccc1Cl)C(=O)c1ccccc1S2	D1 ag 45
CCOC(=O)C1=C(N)Oc2c(c(=O)[nH]c3ccccc23)C1c1ccccc1 (stereo unspecified)	D1 antag -87.4
COc1ccccc1N1CCN(CCCNC(=O)c2cnn(-c3cccc(Cl)c3)c2C2CCN(C(=O)OC(C)(C)C)CC2)CC1	D1 antag -31
Cc1cc(-c2ccccc2)c2c3c(c(-c4ccccc4)n2n1)c(=O)n(C)c(=O)n3C	D1 antag -68
COc1ccc([N+](=O)[O-])cc1NC(=O)CCS(=O)(=O)c1ccc(Br)cc1	D1 antag -32.7
O=C(COC(=O)c1ccc(O)cc1)Nc1cccc(S(=O)(=O)N2CCCCC2)c1	none
CCOc1ccc(CNCCNC(=O)c2nonc2N)cc1	none
CC(C)Cc1csc(NC(=O)c2ccccc2Cl)c1C(=O)O	none
CCOC(=O)N1CCN(S(=O)(=O)c2ccc(C(=O)N(CCN(C)C)c3nc4ccc(Cl)cc4s3)cc2)CC1	D1 antag -33.4
O=S(=O)(c1ccc(OC(F)(F)F)cc1)N1CCC(O)(c2cccc(C(F)(F)F)c2)CC1	D1 ag 33.9
O=C(CSc1ncn[nH]1)Nc1cccc(S(=O)(=O)N2CCCCCC2)c1	D1 antag -35.7
CCN(CC)S(=O)(=O)c1ccc2nc(NC(=O)c3ccc(Br)o3)sc2c1	none
O=[N+]([O-])c1ccc(N/N=C/c2cccc(O)c2O)cc1	none
O=C(Nc1cccnc1)c1ccc(COc2cc(Cl)ccc2Cl)o1	none
Cc1ccc(C(=O)NCCN2CCOCC2)cc1	none
Cc1c(OCC(=O)NCC2CCC(C(=O)O)CC2)ccc2c(-c3ccccc3)cc(=O)oc12 (stereo unspecified)	none
Cc1ccc(-c2nc(Cn3c(SCc4ccc(F)cc4)nc4cccnc43)c(C)o2)cc1	none
CCOc1cc(/C=C2\N=C(SC(C)C(N)=O)N(c3ccc(OC(F)F)cc3)C2=O)ccc1O (stereo unspecified)	TRHR agonist 32, D1 ag 47
Cc1nn(Cc2ccc(Cl)cc2)c(C)c1NC(=O)CSc1nc2c(c(C(F)(F)F)n1)CCc1ccccc1-2	none
CCSC1=NCCN1S(=O)(=O)c1ccc2ccccc2c1	D1 antag -31
CCOc1ccccc1NS(=O)(=O)c1cnc(N)nc1	none
COc1ccc(C(CNC(=O)c2ccc(C)cc2)N2CCOCC2)cc1 (stereo unspecified)	none
O=C(Nc1cccc(Cl)c1)Nc1cnccn1	D1 antag -45
COc1ccc(-n2cc(CNC3CCC(O)CC3)c(-c3cccc(F)c3)n2)cc1 (stereo unspecified)	D1 ag 36
CN1CCN(c2cc(N3CCc4ccccc4C3)c(F)cc2[N+](=O)[O-])CC1	D1 antag -54
Cn1cc(SCC(=O)Nc2ccc3c(c2)OCO3)c2ccccc21	D1 antag -35 (no result: D1 PAM)
C=CCn1cc(CN2CCC(C(=O)Nc3cccc(-c4cccc(Cl)c4)c3)CC2)c(C)n1	D1 antag -35
COc1ccc(C2=NN(c3ccccc3)C(c3ccc(OC)c(OC)c3)C2)cc1 (stereo unspecified)	none
N#CCCn1nc(-c2ccc([N+](=O)[O-])cc2)cc1Nc1ccccc1NC(=O)C(F)(F)F	D1 ag 31
N=c1sccn1CC(=O)Nc1cc(Cl)ccc1Oc1ccccc1	D1 ag 55.5
CCn1c(=O)c2cc(C(=O)Nc3cc(OC)c(OC)c(OC)c3)sc2c2ccccc21	none
COC(=O)c1cc(S(=O)(=O)N2CCN(c3ccc(OC)cc3)CC2)c[nH]1	none
Cc1ccc(CNC(=O)c2cnc3c(-c4ccc(F)cc4)c(C)nn3c2C)o1	D1 antag -43
CN(C)c1ccc(/C=C2\SC(=O)N(CCc3nnc(N)s3)C2=O)cc1	D1 ag 62.0
Cc1ccc(NC(=O)c2sc3nc(-c4ccc(F)cc4)cn3c2C)c(C)c1	none
